Measured values as given in PubChem BioAssay AID1159580 (chemical genetic matrix, 2015).
Screen size: about 5,500 compounds; about 2,000 (36%) were called active. Roughly 18% stayed inconclusive and do not appear here. Rule as the data show it: active = normalized growth mostly below about 0.91 (no sharp cut-off); inconclusive = no clear call, values can overlap the other calls; inactive = mostly above about 0.92. This is one part of the list.

Experiment: chemical genetic growth profiling, strain panel (AID 1159580);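 also: tested at 20 µM; growth read once vehicle control cultures reached saturation at 30 °C; 1 = growth at the plate median or of vehicle wells; lower values mean less growth of the strain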
Settings: growth OD

Measured: normalized growth

COc1cc(OC)c2c(c1Cl)OC1(C2=O)C(O)=CC(=O)CC1C (stereo unspecified)
inactive: S. cerevisiae deletion strains, locus YJR075W, strain HOC1, active compounds read low 1.02 | S. cerevisiae deletion strains, locus YKL009W, strain mrt4, active compounds read low 1.01 | S. cerevisiae deletion strains, locus YKL068W, active compounds read low 0.991 | S. cerevisiae deletion strains, locus YKL085W, strain MDH1 (second series), active compounds read low 1.01 | S. cerevisiae deletion strains, locus YKL085W, strain MDH1, active compounds read low 1.01 | S. cerevisiae deletion strains, locus YKL160W, strain elf1, active compounds read low 1.01 | S. cerevisiae deletion strains, locus YKR001C, strain vps1, active compounds read low 1.03 | S. cerevisiae deletion strains, locus YKR026C, strain gcn3, active compounds read low 1.01 | S. cerevisiae deletion strains, locus YKR091W, strain srl3, active compounds read low 1.01 | S. cerevisiae deletion strains, locus YLL001W, strain dnm1, active compounds read low 1 | S. cerevisiae deletion strains, locus YLL026W, active compounds read low 1.01 | S. cerevisiae deletion strains, locus YLL041C, strain sdh2, active compounds read low 1.01 | S. cerevisiae deletion strains, locus YLR027C, strain aat2, active compounds read low 1.03 | S. cerevisiae deletion strains, locus YLR039C, strain RIC1, active compounds read low 1.08 | S. cerevisiae deletion strains, locus YLR058C, strain SHM2, active compounds read low 1.03 | S. cerevisiae deletion strains, locus YLR102C, strain apc9, active compounds read low 0.991 | S. cerevisiae deletion strains, locus YLR113W, strain HOG1, active compounds read low 1.04 | S. cerevisiae deletion strains, locus YLR221C, strain rsa3, active compounds read low 1.02 | S. cerevisiae deletion strains, locus YLR258W, strain gsy2, active compounds read low 1 | S. cerevisiae deletion strains, locus YLR262C, strain YPT6 (second series), active compounds read low 1.02 | S. cerevisiae deletion strains, locus YLR262C, strain YPT6, active compounds read low 1.06 | S. cerevisiae deletion strains, locus YLR268W, strain sec22, active compounds read low 1.02 | S. cerevisiae deletion strains, locus YLR320W, strain mms22, active compounds read low 1.02 | S. cerevisiae deletion strains, locus YLR342W, strain FKS1 (second series), active compounds read low 1.06 | S. cerevisiae deletion strains, locus YLR342W, strain FKS1, active compounds read low 1.01 | S. cerevisiae deletion strains, locus YLR357W, strain rsc2, active compounds read low 1.02 | S. cerevisiae deletion strains, locus YLR370C, strain arc18, active compounds read low 1.01 | S. cerevisiae deletion strains, locus YLR371W, strain rom2, active compounds read low 1 | S. cerevisiae deletion strains, locus YLR384C, strain iki3, active compounds read low 1.01 | S. cerevisiae deletion strains, locus YLR418C, strain cdc73, active compounds read low 0.992 | S. cerevisiae deletion strains, locus YML016C, strain PPZ1, active compounds read low 1.03 | S. cerevisiae deletion strains, locus YML032C, strain rad52, active compounds read low 1 | S. cerevisiae deletion strains, locus YML120C, strain ndi1, active compounds read low 1.01 | S. cerevisiae deletion strains, locus YML124C, strain tub3, active compounds read low 0.991 | S. cerevisiae deletion strains, locus YMR058W, strain fet3, active compounds read low 1.01 | S. cerevisiae deletion strains, locus YMR078C, strain ctf18, active compounds read low 0.98 | S. cerevisiae deletion strains, locus YMR125W, strain sto1, active compounds read low 1.01 | S. cerevisiae deletion strains, locus YMR129W, active compounds read low 1.01 | S. cerevisiae deletion strains, locus YMR205C, strain PFK2, active compounds read low 1.02 | S. cerevisiae deletion strains, locus YMR223W, strain ubp8, active compounds read low 1.01 | S. cerevisiae deletion strains, locus YMR231W, strain pep5, active compounds read low 0.995 | S. cerevisiae deletion strains, locus YMR307W, strain GAS1, active compounds read low 1.04 | S. cerevisiae deletion strains, locus YNL067W, strain RPL9B, active compounds read low 1.01 | S. cerevisiae deletion strains, locus YNL071W, strain lat1, active compounds read low 1.01 | S. cerevisiae deletion strains, locus YNL128W, strain TEP1, active compounds read low 1.03 | S. cerevisiae deletion strains, locus YNL183C, strain NPR1, active compounds read low 0.932 | S. cerevisiae deletion strains, locus YNL209W, strain ssb2, active compounds read low 1.03 | S. cerevisiae deletion strains, locus YNL233W, strain BNI4, active compounds read low 1.02 | S. cerevisiae deletion strains, locus YNL248C, strain rpa49, active compounds read low 1.01 | S. cerevisiae deletion strains, locus YNL250W, strain rad50, active compounds read low 0.992 | S. cerevisiae deletion strains, locus YNL271C, strain bni1, active compounds read low 0.984 | S. cerevisiae deletion strains, locus YNL298W, strain CLA4, active compounds read low 1.01 | S. cerevisiae deletion strains, locus YNL307C, strain MCK1, active compounds read low 0.993 | S. cerevisiae deletion strains, locus YNL322C, strain KRE1 (second series), active compounds read low 1.01 | S. cerevisiae deletion strains, locus YNL322C, strain KRE1, active compounds read low 1.02 | S. cerevisiae deletion strains, locus YNR049C, strain mso1, active compounds read low 1 | S. cerevisiae deletion strains, locus YNR052C, strain pop2, active compounds read low 0.969 | S. cerevisiae deletion strains, locus YOL006C, strain TOP1, active compounds read low 1.2 | S. cerevisiae deletion strains, locus YOL012C, strain htz1 1.12 | S. cerevisiae deletion strains, locus YOL147C, strain pex11, active compounds read low 1 | S. cerevisiae deletion strains, locus YOR001W, strain rrp6, active compounds read low 1.01 | S. cerevisiae deletion strains, locus YOR061W, strain CKA2, active compounds read low 1.04 | S. cerevisiae deletion strains, locus YOR069W, strain VPS5, active compounds read low 1.02 | S. cerevisiae deletion strains, locus YOR070C, strain gyp1, active compounds read low 1.02 | S. cerevisiae deletion strains, locus YOR080W, strain dia2, active compounds read low 1.01 | S. cerevisiae deletion strains, locus YOR083W, strain WHI5, active compounds read low 1.01 | S. cerevisiae deletion strains, locus YOR106W, strain vam3, active compounds read low 1.02 | S. cerevisiae deletion strains, locus YOR136W, strain idh2, active compounds read low 1 | S. cerevisiae deletion strains, locus YOR144C, strain elg1, active compounds read low 0.996 | S. cerevisiae deletion strains, locus YOR184W, strain ser1, active compounds read low 1.04 | S. cerevisiae deletion strains, locus YOR231W, strain MKK1, active compounds read low 0.978 | S. cerevisiae deletion strains, locus YOR265W, strain rbl2, active compounds read low 1 | S. cerevisiae deletion strains, locus YOR270C, strain vph1, active compounds read low 1.05 | S. cerevisiae deletion strains, locus YOR290C, strain snf2, active compounds read low 1.02 | S. cerevisiae deletion strains, locus YOR316C, strain cot1, active compounds read low 0.992 | S. cerevisiae deletion strains, locus YPL051W, strain arl3, active compounds read low 0.999 | S. cerevisiae deletion strains, locus YPL078C, strain atp4, active compounds read low 1.01 | S. cerevisiae deletion strains, locus YPL106C, strain sse1, active compounds read low 1 | S. cerevisiae deletion strains, locus YPL240C, strain hsp82, active compounds read low 1 | S. cerevisiae deletion strains, locus YPL256C, strain CLN2, active compounds read low 0.979 | S. cerevisiae deletion strains, locus YPR119W, strain clb2, active compounds read low 0.986 | S. cerevisiae deletion strains, locus YPR141C, strain kar3, active compounds read low 0.988 | S. cerevisiae deletion strains, locus YPR163C, strain tif3, active compounds read low 0.995 | S. cerevisiae deletion strains, locus YPR167C, strain met16, active compounds read low 0.997 | S. cerevisiae deletion strains, strain wtn01, active compounds read low 1.04 | S. cerevisiae strains, strain wild type, active compounds read low 1.04
